High-throughput results deposited in PubChem BioAssay by National Center for Advancing Translational Sciences (NCATS).
TDP1 cell CPT: qHTS for Inhibitors of human tyrosyl-DNA phosphodiesterase 1 (TDP1): qHTS in cells in presence of CPT; chicken DT40 Tdp1-/-;hTDP1 cells + 20 nM CPT, ATP luminescence, 48 h; Potency, µM (top dose mostly 46.2 µM), without a hit: top-dose activity change, negative = growth inhibition, hits mostly inhibitors; 12% of 420,000 active; AID 686979, 2013; note: % is set by controls: 0 for no effect and ±100 for the full control effect; nearly all actives have a fitted effect of over 55% in size
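Cell growth measured by CellTiter-Glo luminescence after a minimum 48 h, 37 C compound exposure with 20 nM CPT in Tdp1-knockout DT40 cells stably expressing hTDP1, seeded 400/well; qHTS titration format.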
TDP1 block: qHTS Assay for Inhibitors of Tyrosyl-DNA Phosphodiesterase (TDP1); AID 485290, 2010; 0.28% of 350,000 active; Potency, µM (doses to about 130 µM), without a hit: top-dose activity change, negative = inhibition, actives largely listed as inhibitors; recombinant TDP1, AlphaScreen DNA substrate cleavage; Tyrosyl-DNA phosphodiesterase 1 (Homo sapiens), Q9NUW8; note: % is set by controls: 0 for no effect and ±100 for the full control effect; nearly all actives have a fitted effect of over 40% in size
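Signal: AlphaScreen proximity between streptavidin donor and anti-FITC acceptor beads on intact substrate. Reaction: Tdp1 1 nM, substrate 15 nM final, 5 min RT after 15 min compound preincubation.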
ClpP mod: qHTS Assay for Activators of ClpP; ATP-dependent Clp protease proteolytic subunit (Bacillus subtilis (strain 168)), P80244; purified B. subtilis ClpP, FRET peptide cleavage, 20 min; Potency, µM (series often up to 57.5 µM), for the others: at the highest dose activity change, negative = active; 1.9% of 340,000 active; AID 651965, 2013; active = well fitted falling curve with a large enough effect; inconclusive = small, poorly fitted or top-dose-only effect; inactive = no such curve, though single readings can be large or run the other way; note: the source files actives as falling curves though it sought activators and does not explain the sign; nearly all actives have a fitted effect of over 65% in size
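FRET quenching reversal measured ClpP activation: 10 microg/mL B. subtilis ClpP at pH 8 with the FRET-FV decapeptide, read at 430 nm after 320 nm excitation. The 20-min minus 0-min signal was scaled between DMSO/no-enzyme wells and ADEP (5.8 microM final).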
DT40 TDP1 no CPT: qHTS for Inhibitors of human tyrosyl-DNA phosphodiesterase 1 (TDP1): qHTS in cells in absence of CPT | 15% of 420,000 active | Potency, µM (series often up to 46.2 µM), for inactives: at the highest dose activity change, negative = growth inhibition, actives largely listed as inhibitors | DT40 Tdp1-/- hTDP1 cells, no CPT, ATP luminescence, 48 h; note: % is set by controls: 0 for no effect and ±100 for the full control effect; nearly all actives have a fitted effect of over 55% in size
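DT40 Tdp1-/-;hTDP1 cells, no CPT (DMSO vehicle only), 400 cells/well; compounds pin-transferred; ≥48 hr, 37 °C; CellTiter-Glo 30 min RT dark, luminescence read.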
An asterisk follows results filed as active; ? = inconclusive; · = no result given; [ ] = dose if it differs, or a comment. Shown are actives, neighbours in structure and some others; about 17% of the full set was active somewhere. Unless noted, calls come from the whole dose curve; as a rule, active = well fitted curve in the direction sought with a large enough effect; inconclusive = small, poorly fitted or top-dose-only effect, or another doubt; inactive = no such curve, though single readings can be large; an effect the other way counts as inactive or inconclusive. Potency is the fitted concentration of half-maximal effect.

SMILES	TDP1 cell CPT	TDP1 block	ClpP mod	DT40 TDP1 no CPT
Cc1ccc(NC(=S)N(CCC(C)C)C(C)c2ccncc2)c(Cl)c1 (stereo not drawn)	-30.0%	0.0%	·	?
COc1cccc(CN2C(=O)c3ccccc3NC2c2ccc(OC)c(COc3ccc(NC(C)=O)cc3)c2)c1 (stereo not drawn)	·	1.4%	·	·
O=C(c1ccc(S(=O)(=O)Cc2ccccc2Cl)c([N+](=O)[O-])c1)N1CCN(c2ccccn2)CC1	3.66µM*	6.1%	·	7.31µM*
CNC[C@H]1Oc2cc(Br)ccc2S(=O)(=O)N([C@@H](C)CO)C[C@@H]1C	-14.7%	·	2.7%	-24.7%
CCOc1cc(C2C(C(=O)OC)=C(C)NC3=C2C(=O)c2ccccc23)cc(Br)c1OCC (stereo not drawn)	?	·	-0.5%	5.17µM*
Nc1ccc(CCc2ccc(N)cc2)cc1	5.0%	·	·	3.0%
CC(O)CN=c1cc(-c2ccccc2)oc2ccc(Cl)cc12 (stereo not drawn)	?	-4.0%	1.8%	16.4µM*
O=[N+]([O-])c1cccc(/C=N/Nc2nnc(-c3ccccc3)c(-c3ccccc3)n2)c1	9.2µM*	2.8%	-8.0%	9.2µM*
CCn1c(CCC(=O)O)nc2cc(S(=O)(=O)N3CCOCC3)ccc21	4.8%	1.2%	0.7%	4.8%
COc1ccccc1N1CCN(CC(=O)c2c[nH]c3ccccc23)CC1	?	2.7%	-1.6%	10.3µM*
Cc1ccccc1NC(=O)CCCN1C(=O)C2CC=CCC2C1=O (stereo not drawn)	5.9%	1.5%	-0.5%	13.8%
N#C/C(C(=O)NCc1ccccc1)=C1/N=C(NC(=O)c2ccco2)c2ccccc21	?	0.0%	·	?
COc1cc2c(cc1OC)C(COc1ccccc1OC)N(C(=O)c1ccccc1OC)CC2 (stereo not drawn)	?	10.4%	0.2%	18.4µM*
CC(CCCCCCCCC(=O)O)N(CCO)C(=O)OC(C)(C)C (stereo not drawn)	?	3.8%	0.7%	-21.6%
COc1ccccc1-c1cc2c(c(OC)c1)OCCN(CCC(C)c1ccc(C)o1)C2 (stereo not drawn)	-14.4%[9.04 µM]	·	·	-12.7%
CC(C)N1C(=O)/C(=C/c2nc3ccccc3c(=O)n2-c2ccccc2)c2ccccc21	20.6µM*	7.9%	-0.1%	23.1µM*
Cc1nc(C)n(CC(=O)N2CCCC(C(=O)c3cccc4ccccc34)C2)n1 (stereo not drawn)	-2.6%	5.4%	·	?
CC(C)Oc1cc(NC(=O)CS(=O)CC(=O)Nc2cccc(C(F)(F)F)c2)c(Cl)cc1Cl (stereo not drawn)	20.6µM*	3.4%	1.6%	16.4µM*
N#Cc1ccccc1-c1ccc2ncnc(NCCN3CCOCC3)c2c1	?	·	·	0.9%
COc1cccc(N2C(=O)N(Cc3ccc(C#N)cc3)c3ccccc3S2(=O)=O)c1	4.7%	-1.5%	-1.4%	-30.0%
CCOC(=O)C1OC1c1ccccc1 (stereo not drawn)	·	4.2%	·	·
C=CC[C@@H](CC(=O)OC(C)(C)C)C(=O)OC[C@@H]1CCCN1C(=O)[C@@H](CC=C)CC(=O)N[C@@H](CO)Cc1ccccc1	?	-0.1%	0.5%	?
Clc1cccc(CNc2ccn3nc(-c4ccccc4)cc3n2)c1	23.1µM*	·	5.1%	20.6µM*
COc1cccc(C2=C(C(C)=O)Sc3nnc(C4CCCCC4)n3N2C(C)=O)c1	7.31µM*	0.0%	0.4%	11.6µM*
CCOC(=O)c1[nH]c(C)c(CCC(=O)NCc2ccc(OC)cc2)c1C	-2.1%	0.0%	-0.5%	-26.6%
CC(C)(C)c1cc2nc(NCc3cccc(Cl)c3)ccn2n1	18.4µM*	·	-26.5%	16.4µM*
CN(C)CCCN(C(=O)c1ccc(S(=O)(=O)N(C)C)cc1)c1nc2cc3c(cc2s1)OCO3	?	-4.3%	·	?
COc1ccc(S(=O)(=O)Nc2ccccc2C(=O)NCc2ccco2)cc1	20.6µM*	2.0%	?	?
COc1ccc(OC)c(S(=O)(=O)NC(=O)C2(C)CCN2C(=O)CC2CCCC2)c1 (stereo not drawn)	-0.9%	·	-3.3%	-3.9%
CC(/C=N/NC(=O)c1cc(-c2ccncc2)nc2ccccc12)=C\c1ccco1	2.59µM*	11.7%	-3.2%	3.66µM*
